# Laboratory results reported in PubChem BioAssay AID504433 (National Center for Advancing Translational Sciences (NCATS), 2011).
# Inconclusive results are not listed. The source made the active and inactive calls. Calls follow the shape of the dose curve; as a rule, active = well fitted inhibition curve with a large enough effect; inconclusive = small, poorly fitted or top-dose-only effect; inactive = flat fitted curve, though single readings scatter.
# Test: Secondary Assay for lipid storage modulators: Cytotoxcity for probe SAR round 2
# Description: NIH Molecular Libraries Probe Production Centers Network [MLPCN] NIH Chemical Genomics Center [NCGC] MLPCN Grant: 1 R03 MH085686-01 Assay Submitter (PI): Beller, Mathias; Max-Planck-Institut fur Biophysikalische Chemie, Germany. NCGC Assay Overview: Storing lipids as a reservoir for energy or the anabolism of elementary metabolites is a common feature of probably all cells and is conserved from bacteria to humans. The universal cellular lipid storage organelle is the so-called lipid storage droplet (LD). Although ubiquitous, LDs share a simple structure composed of a hydrophobic core that harbors the storage lipids, which is shielded by a droplet-specific phospholipid monolayer to which proteins are attached. The current model of LD biogenesis involves an incorporation of the lipid core into the membrane leaflets of the endoplasmic reticulum (ER) followed by a subsequent budding-like maturation of a LD, which ultimately pinches off. Once released, LD volume can increase by localized lipogenesis or fusion of existing droplet. Storage lipids are re-mobilized enzymatically by lipase activity. […]
# Assay Protocol Summary: Cytotoxcity assay was performed with embryonic Drosophila S3 cells (Bloomington Drosophila Genomics Resource Center [DGRC]). […] Luminescence was detected on the Perkin Elmer ViewLux.
smiles,measurement,value
CCC/C=C/C/C=C/C=C/C=N/NN=O,outcome,inactive
